High-throughput results: PubChem, Paczesny and Yang Labs, IUPUI and University of Michigan
Only a selection was taken, and hits are over-represented in it overall.
ST2 IL33 inh – IL1RL1 inhibition. Q01638. 78,000 tested, 2.3% active. AID 1259354. AlphaLISA ST2-Fc/biotin-IL-33 interaction, 1 h. inhibition, % for hits at 17 µM; in the data active = inhibition above about 30%
Target sequence (Q01638 whole entry, looked up): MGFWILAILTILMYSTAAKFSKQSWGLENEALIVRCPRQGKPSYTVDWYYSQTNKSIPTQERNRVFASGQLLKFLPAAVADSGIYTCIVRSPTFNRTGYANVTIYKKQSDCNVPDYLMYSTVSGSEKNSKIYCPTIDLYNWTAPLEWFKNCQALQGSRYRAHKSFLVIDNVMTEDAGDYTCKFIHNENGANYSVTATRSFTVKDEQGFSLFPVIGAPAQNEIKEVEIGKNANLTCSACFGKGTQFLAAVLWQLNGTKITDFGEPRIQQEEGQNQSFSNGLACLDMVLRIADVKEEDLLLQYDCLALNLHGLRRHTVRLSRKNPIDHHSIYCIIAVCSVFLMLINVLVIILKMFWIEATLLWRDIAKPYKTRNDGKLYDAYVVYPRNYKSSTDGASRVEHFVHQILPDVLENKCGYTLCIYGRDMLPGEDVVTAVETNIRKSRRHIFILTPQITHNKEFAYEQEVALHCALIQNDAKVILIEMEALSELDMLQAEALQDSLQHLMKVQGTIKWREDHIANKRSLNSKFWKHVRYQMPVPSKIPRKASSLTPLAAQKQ
* hit, by the source's call; i = inactive.

SMILES | ST2 IL33 inh
O=C1CCCN2N=C(SCC(=O)N3CCOCC3)SC2=N1 | i
CC(C)Oc1ccc(C(C(=O)O)N2CCCC2)cc1 (configuration not stated) | i
Cc1cnn(-c2cc(N3CC[C@@H](c4ccc5c(c4)OCO5)[C@H](O)C3)ncn2)c1 | i
COc1ncc(-c2nccn2C(C)Cc2ccsc2)cn1 (configuration not stated) | i
N#CC1=C(SCC(N)=O)NC(=O)CC1c1cccc(Cl)c1Cl (configuration not stated) | i
COc1cc(NC(=O)c2sc3nc(-c4ccc(F)cc4)ccc3c2N)cc(OC)c1OC | i
O=C(NC1CCCCCCC1)c1ccc2nc3ccc(Cl)cc3c(=O)n2c1 | i
COc1cccc(C(=O)Nc2ccccc2C(=O)NC2CCCCC2)c1 | i
O=C(c1ccc([N+](=O)[O-])cc1)N(c1ccccn1)c1ccccn1 | i
Cn1c(=NC(=O)c2ccc(S(=O)(=O)N3CCCCC3)cc2)sc2ccccc21 | i
COCCNC(=O)Cn1cnc2sc(C)c(C)c2c1=O | i
COc1ccc(N2C(=O)C3C4C=CC(C4)C3C2=O)cc1OC (configuration not stated) | i
N#C/C(=C\c1ccc(-c2cc([N+](=O)[O-])ccc2Cl)o1)c1[nH]nc(N)c1C#N | 45%*
COc1ccccc1C(=O)N/C(=C\c1ccc2c(c1)OCO2)C(=O)O | i
CC(=O)c1ccc(OCc2cc(C(=O)N3CCCC3)no2)cc1 | i
CC(C)=Cc1oc2c(Cl)cc(Cl)cc2c1N1CCOCC1 | 30%*
Cc1ccc(=O)n(CC(=O)NCc2cccnc2Oc2c(C)cccc2C)n1 | i
C[C@H](C(=O)NCCN1CCOCC1)C1CC[C@@]2(C)Cc3sc(-c4ccccc4)nc3[C@@H](C)[C@@H]2[C@H]1O (some centres not stated) | i
O=C1CCc2cc(S(=O)(=O)NCc3cccs3)ccc2N1 | i
COc1cc(NS(=O)(=O)c2ccc(NC(=O)c3cccc(F)c3)cc2)ncn1 | i
O=C1NC[C@@H](CCC(=O)N2CCN(c3ccccn3)CC2)N2C[C@@H](NCc3ccc(F)cc3)C[C@@H]12 | i
Cc1ccc2ccc(C(Nc3ccccn3)c3ccc(N(C)C)cc3)c(O)c2n1 (configuration not stated) | 41%*
Cc1cc(C)n(CC(=O)N2C[C@H]3CC=CC[C@H]3C2)c(=O)n1 | i
COc1ccccc1-n1c(O)c(C=Nc2ccc(C)cc2)c2ccccc2c1=O | 34%*
O=C(NC1CCCCCC1)c1ccc2nc3ccccc3c(=O)n2c1 | i
SMILES | ST2 IL33 inh
Cc1oc2ccc(NS(=O)(=O)c3ccc(Br)cc3)cc2c1C(=O)O | i
CSc1nnc2c(n1)OC(c1ccc(O)c(O)c1)Nc1ccc(Br)cc1-2 (configuration not stated) | i
O=C(N[C@H]1CCN2C(=O)N(c3ccc(OC(F)(F)F)cc3)C(=O)[C@@H]2C1)c1ccncc1 | i
O=[N+]([O-])c1ccc(-c2nnc(S)n2-c2ccccc2)cc1 | i
CC(=O)Nc1ccccc1-c1ccc(C)o1 | i
COc1ccc(C(=O)O/N=C2\c3ccccc3-c3nc4ccccc4nc32)cc1 | i
Cc1cc(N2CCN(C)CC2)nc2ccc(NC(=O)CCC(=O)Nc3ccc4c(c3)OCO4)cc12 | i
O=C(CCN1CCCO1)N1CC[C@@H](c2ccc3ccccc3c2)[C@H](O)C1 | i
Cc1nc2c(ccc3nc(NC(=O)c4cccc(Br)c4)sc32)s1 | i
Brc1ccc(-c2cn3ccc4ccccc4c3n2)cc1 | i
CCOc1ccccc1N(CC(=O)O)S(C)(=O)=O | i
CC1=NN(c2ccccc2)C(=O)C1C(=O)c1ccc(F)cc1 (configuration not stated) | 37%*
COc1cc(O)c2c(=O)c(O[C@@H]3O[C@H](CO[C@@H]4O[C@@H](C)[C@H](O)[C@@H](O[C@@H]5O[C@@H](C)[C@H](O)[C@@H](O)[C@H]5O)[C@H]4O)[C@H](O)[C@H](O)[C@H]3O)c(-c3ccc(O)c(O)c3)oc2c1 | i
COc1cc(CN2CCCCCC2)c([N+](=O)[O-])cc1OC | i
CN(CC(=O)O)c1ccccc1C(=O)O | i
CCCCNC(=O)Cc1c(C(=O)O)[nH]c2ccc(Cl)cc12 | i
COc1ccc(NCc2ccc([N+](=O)[O-])s2)cc1OC | 45%*
O=C(COc1ccc(Br)cc1)Nc1ccc(F)cc1F | i
CCC(=O)N(C)C(Cc1ccc(F)cc1F)C1CCN(C(=O)c2cc3cc(F)ccc3[nH]2)CC1 (configuration not stated) | i
CC(C)NS(=O)(=O)c1cc(C(=O)O)cc(-c2ccc(N(C)C)nc2)c1 | i
COc1ccc(C2=NN(CN3C(=O)C(=O)c4ccccc43)C(c3ccc(C)cc3)C2)cc1 (configuration not stated) | 43%*
COc1cccc(/C=C2/SC(=Nc3ccccc3)NC2=O)c1OC | i
O=C1/C(=C/c2ccccc2O)N=C2CCCCCN12 | 39%*
c1ccc2c(c1)Nc1ccc3ccccc3c1S2 | 39%*
O=C(CN1C(=O)c2ccccc2C1=O)Nc1nc(-c2ccncc2)cs1 | 36%*
CCN(CC)c1ccc(N)c(C)c1 | 53%*
CCOc1ccc2c(=O)c(-c3nc4ccccc4s3)coc2c1 | 30%*
COc1ccc(O)cc1CN1CCC2(CC1)CN(C)CCN2C | i
